# From PMC5700166
# Key:
# Assay in all cases: protein-binding microarray (PBM); PBM: ~300 nM protein, 6 mM HEPES pH 7.8, 80 mM KCl, 0.5 mM EDTA, 0.5 mM EGTA, 6% glycerol, 35 ng/ul poly-dIdC, 1% milk, 1 h, room temperature; Ap Aiptasia and Nv Nematostella (sea anemones) / Co Capsaspora / Aq Amphimedon (sponge) / Dm Drosophila / Hu human; RHD is the Rel homology domain; high values mean tight binding
# Details in all cases: dsDNA, one strand shown
# GST-Ap-NF-kB RHD = molecular target: T1, GST-Ap-NF-kB RHD (Exaiptasia pallida (Aiptasia), UniProt A0A913YAJ5 2-422)
# T1 sequence: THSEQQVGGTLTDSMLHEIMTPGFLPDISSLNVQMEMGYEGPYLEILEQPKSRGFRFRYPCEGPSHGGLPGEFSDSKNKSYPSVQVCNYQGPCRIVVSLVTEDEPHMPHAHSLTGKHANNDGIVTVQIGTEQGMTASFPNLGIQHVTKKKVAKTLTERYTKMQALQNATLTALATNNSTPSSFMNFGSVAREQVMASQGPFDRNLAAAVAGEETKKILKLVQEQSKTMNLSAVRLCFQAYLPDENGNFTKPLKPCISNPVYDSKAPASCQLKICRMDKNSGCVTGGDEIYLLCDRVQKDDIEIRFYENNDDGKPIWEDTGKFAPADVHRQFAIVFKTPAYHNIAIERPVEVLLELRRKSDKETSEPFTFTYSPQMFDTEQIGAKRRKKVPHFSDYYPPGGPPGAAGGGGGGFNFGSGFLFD
# [1] = molecular target: T2, GST-Nv-NF-kB (Cys allele) (Nematostella vectensis, UniProt E5G601 2-411)
# T2 sequence: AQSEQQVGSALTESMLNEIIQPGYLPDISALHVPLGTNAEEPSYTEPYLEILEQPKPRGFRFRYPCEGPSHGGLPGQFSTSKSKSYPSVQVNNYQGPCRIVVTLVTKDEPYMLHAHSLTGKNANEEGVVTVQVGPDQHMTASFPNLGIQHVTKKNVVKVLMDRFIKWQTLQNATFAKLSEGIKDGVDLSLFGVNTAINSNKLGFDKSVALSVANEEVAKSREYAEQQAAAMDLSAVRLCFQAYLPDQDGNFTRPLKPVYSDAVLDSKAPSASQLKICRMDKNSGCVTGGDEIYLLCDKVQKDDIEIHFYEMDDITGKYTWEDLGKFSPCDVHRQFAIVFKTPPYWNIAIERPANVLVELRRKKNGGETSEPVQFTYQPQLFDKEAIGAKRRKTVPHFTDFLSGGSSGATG
# GST-Co-NF-kB = molecular target: T3, GST-Co-NF-kB (Capsaspora owczarzaki, UniProt F1ARL5 200-546)
# T3 sequence: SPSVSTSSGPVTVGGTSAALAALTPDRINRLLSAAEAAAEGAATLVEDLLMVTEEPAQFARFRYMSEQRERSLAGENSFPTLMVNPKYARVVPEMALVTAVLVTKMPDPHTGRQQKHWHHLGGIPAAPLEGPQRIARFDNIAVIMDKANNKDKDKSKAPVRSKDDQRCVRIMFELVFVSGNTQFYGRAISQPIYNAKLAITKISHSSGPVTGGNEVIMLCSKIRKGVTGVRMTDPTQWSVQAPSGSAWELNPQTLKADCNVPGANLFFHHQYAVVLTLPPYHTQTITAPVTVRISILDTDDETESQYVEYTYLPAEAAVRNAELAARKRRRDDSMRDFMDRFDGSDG
# GST-Dm-Relish = molecular target: T4, GST-Dm-Relish (Drosophila melanogaster, UniProt Q94527 99-473)
# T4 sequence: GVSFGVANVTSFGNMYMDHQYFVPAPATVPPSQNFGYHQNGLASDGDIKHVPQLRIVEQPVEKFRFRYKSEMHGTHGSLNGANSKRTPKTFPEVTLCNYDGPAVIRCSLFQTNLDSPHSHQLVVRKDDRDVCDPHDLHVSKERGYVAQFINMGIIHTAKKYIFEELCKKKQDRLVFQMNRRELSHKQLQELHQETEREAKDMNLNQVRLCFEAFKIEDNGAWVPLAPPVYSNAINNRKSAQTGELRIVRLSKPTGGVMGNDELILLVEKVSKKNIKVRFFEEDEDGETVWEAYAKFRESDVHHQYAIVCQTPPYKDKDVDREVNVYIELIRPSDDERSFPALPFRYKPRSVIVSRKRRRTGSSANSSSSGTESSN
# GST-Aq-NF-kB = molecular target: T5, GST-Aq-NF-kB (Amphimedon queenslandica, UniProt A9Y5G7 2-389)
# T5 sequence: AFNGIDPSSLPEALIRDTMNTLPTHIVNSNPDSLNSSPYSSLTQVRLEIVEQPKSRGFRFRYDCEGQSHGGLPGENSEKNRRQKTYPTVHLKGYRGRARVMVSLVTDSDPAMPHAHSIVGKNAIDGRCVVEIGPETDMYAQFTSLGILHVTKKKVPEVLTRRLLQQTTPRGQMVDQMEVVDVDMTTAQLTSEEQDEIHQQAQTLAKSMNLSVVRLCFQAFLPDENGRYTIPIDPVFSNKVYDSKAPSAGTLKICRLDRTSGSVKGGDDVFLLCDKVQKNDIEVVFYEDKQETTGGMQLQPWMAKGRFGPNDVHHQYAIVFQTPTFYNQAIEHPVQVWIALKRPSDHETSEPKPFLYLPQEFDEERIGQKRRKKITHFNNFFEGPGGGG
# GST-Hu-p50 = GST-Hu-p50 (Homo sapiens, UniProt P19838 7-356)
# Sequence of GST-Hu-p50 (P19838 7-356): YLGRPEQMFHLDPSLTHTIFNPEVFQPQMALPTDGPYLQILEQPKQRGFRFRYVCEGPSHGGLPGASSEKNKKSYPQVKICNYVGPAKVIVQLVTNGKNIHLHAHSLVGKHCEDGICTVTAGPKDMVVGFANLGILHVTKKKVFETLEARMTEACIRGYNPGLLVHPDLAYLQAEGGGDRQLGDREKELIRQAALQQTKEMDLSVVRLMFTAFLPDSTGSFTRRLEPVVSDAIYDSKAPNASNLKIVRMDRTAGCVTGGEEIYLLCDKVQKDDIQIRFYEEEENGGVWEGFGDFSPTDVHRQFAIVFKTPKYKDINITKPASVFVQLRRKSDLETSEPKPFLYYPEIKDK
Sequence,binding signal (GST-Ap-NF-kB RHD),binding signal [1],binding signal (GST-Co-NF-kB),binding signal (GST-Dm-Relish),binding signal (GST-Aq-NF-kB),binding signal (GST-Hu-p50)
CCGATTAACATCAGAATACCCCCTGATGTTAATCGGGTCTTGATTCGCTTGACGCTGCTG,7.89 z-score,5.69 z-score,4.84 z-score,5.26 z-score,5.57 z-score,5.27 z-score
CCGATTAACATCAAAATGCCCCCTGATGTTAATCGGGTCTTGATTCGCTTGACGCTGCTG,5.68 z-score,5.66 z-score,4.18 z-score,5.29 z-score,6.11 z-score,5.37 z-score
CCGATTAACATCAGGGGGAACAATGATGTTAATCGGGTCTTGATTCGCTTGACGCTGCTG,5.8 z-score,5.75 z-score,9.17 z-score,3.62 z-score,4.61 z-score,5.11 z-score
CCGATTAACATCAGACAACCCCCTGATGTTAATCGGGTCTTGATTCGCTTGACGCTGCTG,5.23 z-score,4.47 z-score,1.95 z-score,5.15 z-score,4.98 z-score,5.28 z-score
CCGATTAACATCATACTTCCCCATGATGTTAATCGGGTCTTGATTCGCTTGACGCTGCTG,3.97 z-score,4.88 z-score,4.69 z-score,3.18 z-score,3.58 z-score,4.41 z-score
CCGATTAACATCAATATCCCCCCTGATGTTAATCGGGTCTTGATTCGCTTGACGCTGCTG,7.34 z-score,5.13 z-score,8.06 z-score,5.53 z-score,5.74 z-score,5.69 z-score
CCGATTAACATCAAAACACCCCTTGATGTTAATCGGGTCTTGATTCGCTTGACGCTGCTG,3.63 z-score,2.54 z-score,2 z-score,4.19 z-score,4.03 z-score,4.32 z-score
CCGATTAACATCAGGGGGAGTACTGATGTTAATCGGGTCTTGATTCGCTTGACGCTGCTG,6.52 z-score,4.73 z-score,5.82 z-score,9.03 z-score,6.58 z-score,5.94 z-score
CCGATTAACATCAGGGCACCCCCTGATGTTAATCGGGTCTTGATTCGCTTGACGCTGCTG,6.14 z-score,4.52 z-score,2.4 z-score,8.28 z-score,7.23 z-score,4.75 z-score
CCGATTAACATCAGGGATACACCTGATGTTAATCGGGTCTTGATTCGCTTGACGCTGCTG,2.29 z-score,1.83 z-score,1.56 z-score,2.76 z-score,3.45 z-score,2.49 z-score
CCGATTAACATCAGGGGACCCCCTGATGTTAATCGGGTCTTGATTCGCTTGACGCTGCTG,9.65 z-score,6.03 z-score,4.17 z-score,10.7 z-score,8.56 z-score,5.4 z-score
CCGATTAACATCAAAAAATCCCTTGATGTTAATCGGGTCTTGATTCGCTTGACGCTGCTG,6.16 z-score,7.58 z-score,1.77 z-score,8.1 z-score,7.46 z-score,5.47 z-score
CCGATTAACATCAGAGATCCCCCTGATGTTAATCGGGTCTTGATTCGCTTGACGCTGCTG,7.26 z-score,6.17 z-score,4.52 z-score,6.84 z-score,5.8 z-score,6.13 z-score
